# Source: ChEMBL document CHEMBL1961873, “Compounds: GSK PKIS; Assays: Nanosyn kinase panel” (2012)
# Key:
# [1] = molecular target: Sphingosine kinase 1 (Homo sapiens) (UniProt Q9NYA1); settings: at 1 µM;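 also: mean SPHK1 inhibition value reported from the GSK PKIS kinase panel screen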
# [2] = molecular target: T1, Sphingosine kinase 2 (Homo sapiens) (UniProt Q9NRA0); settings: at 0.1 µM
# T1 sequence (whole entry): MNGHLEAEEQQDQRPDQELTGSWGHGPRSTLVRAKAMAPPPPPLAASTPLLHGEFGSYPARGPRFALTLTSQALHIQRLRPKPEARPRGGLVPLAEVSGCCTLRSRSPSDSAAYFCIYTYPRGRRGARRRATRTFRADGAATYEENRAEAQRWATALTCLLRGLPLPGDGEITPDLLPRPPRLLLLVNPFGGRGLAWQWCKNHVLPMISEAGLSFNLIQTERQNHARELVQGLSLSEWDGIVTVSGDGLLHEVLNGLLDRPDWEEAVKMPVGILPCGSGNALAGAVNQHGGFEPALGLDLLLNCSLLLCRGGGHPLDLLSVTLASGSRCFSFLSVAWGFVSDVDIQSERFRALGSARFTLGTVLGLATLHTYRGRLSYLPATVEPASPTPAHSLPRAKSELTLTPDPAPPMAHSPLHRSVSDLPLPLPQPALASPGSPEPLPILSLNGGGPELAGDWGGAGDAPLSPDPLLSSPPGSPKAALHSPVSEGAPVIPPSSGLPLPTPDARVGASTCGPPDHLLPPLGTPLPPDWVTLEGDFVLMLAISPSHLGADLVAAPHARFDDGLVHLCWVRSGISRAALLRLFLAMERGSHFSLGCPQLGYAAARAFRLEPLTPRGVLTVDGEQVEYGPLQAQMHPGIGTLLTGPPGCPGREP
# [3] = molecular target: T1, Sphingosine kinase 2 (Homo sapiens); settings: at 1 µM
# [4] = molecular target: Casein kinase II subunit alpha (Homo sapiens) (UniProt P68400); settings: at 0.1 µM
# [5] = molecular target: Casein kinase II subunit alpha (Homo sapiens) (UniProt P68400); settings: at 1 µM
# [6] = molecular target: T2, Inhibitor of nuclear factor kappa-B kinase subunit alpha (Homo sapiens) (UniProt O15111); settings: at 0.1 µM
# T2 sequence (whole entry): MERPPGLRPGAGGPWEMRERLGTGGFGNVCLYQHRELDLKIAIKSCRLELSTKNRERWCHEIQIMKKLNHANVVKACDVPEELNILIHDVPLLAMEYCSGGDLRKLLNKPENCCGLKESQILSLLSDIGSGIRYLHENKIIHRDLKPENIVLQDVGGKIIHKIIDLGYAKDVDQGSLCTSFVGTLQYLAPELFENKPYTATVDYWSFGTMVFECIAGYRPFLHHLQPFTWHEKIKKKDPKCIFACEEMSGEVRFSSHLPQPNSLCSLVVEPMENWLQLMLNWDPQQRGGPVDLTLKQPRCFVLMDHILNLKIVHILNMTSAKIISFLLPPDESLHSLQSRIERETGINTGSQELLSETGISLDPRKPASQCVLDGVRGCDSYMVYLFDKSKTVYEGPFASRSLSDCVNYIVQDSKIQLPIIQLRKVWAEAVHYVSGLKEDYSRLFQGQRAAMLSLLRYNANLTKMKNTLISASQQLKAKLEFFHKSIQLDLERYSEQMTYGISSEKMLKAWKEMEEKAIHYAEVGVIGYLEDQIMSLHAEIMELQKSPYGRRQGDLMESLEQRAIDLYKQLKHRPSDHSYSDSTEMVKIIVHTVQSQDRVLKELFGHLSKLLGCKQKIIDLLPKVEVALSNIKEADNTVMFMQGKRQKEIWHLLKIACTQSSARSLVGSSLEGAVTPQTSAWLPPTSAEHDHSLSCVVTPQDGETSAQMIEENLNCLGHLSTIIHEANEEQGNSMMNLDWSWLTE
# [7] = molecular target: T2, Inhibitor of nuclear factor kappa-B kinase subunit alpha (Homo sapiens); settings: at 1 µM
# [8] = molecular target: T3, Inhibitor of nuclear factor kappa-B kinase subunit beta (Homo sapiens) (UniProt O14920); settings: at 0.1 µM
# T3 sequence (whole entry): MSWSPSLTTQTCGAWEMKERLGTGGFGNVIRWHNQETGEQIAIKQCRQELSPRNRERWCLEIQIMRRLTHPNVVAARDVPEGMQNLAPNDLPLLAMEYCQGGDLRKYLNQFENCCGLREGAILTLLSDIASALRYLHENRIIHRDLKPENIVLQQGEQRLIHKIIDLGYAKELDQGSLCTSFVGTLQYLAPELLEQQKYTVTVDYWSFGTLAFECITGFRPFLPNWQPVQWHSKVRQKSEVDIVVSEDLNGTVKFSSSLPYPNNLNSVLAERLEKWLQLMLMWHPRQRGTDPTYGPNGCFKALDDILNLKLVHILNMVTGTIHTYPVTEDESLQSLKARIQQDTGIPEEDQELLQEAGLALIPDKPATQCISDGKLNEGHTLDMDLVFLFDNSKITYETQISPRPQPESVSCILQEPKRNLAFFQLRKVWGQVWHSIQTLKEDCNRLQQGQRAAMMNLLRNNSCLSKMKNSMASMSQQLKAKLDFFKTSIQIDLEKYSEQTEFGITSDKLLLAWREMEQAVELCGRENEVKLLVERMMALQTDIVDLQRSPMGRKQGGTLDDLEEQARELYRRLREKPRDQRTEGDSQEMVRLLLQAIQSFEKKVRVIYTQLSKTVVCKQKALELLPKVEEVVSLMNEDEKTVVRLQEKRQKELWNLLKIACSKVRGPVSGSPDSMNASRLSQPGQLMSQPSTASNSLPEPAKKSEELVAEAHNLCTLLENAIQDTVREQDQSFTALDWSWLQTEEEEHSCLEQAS
# [9] = molecular target: T3, Inhibitor of nuclear factor kappa-B kinase subunit beta (Homo sapiens); settings: at 1 µM
# [10] = molecular target: T4, Inhibitor of nuclear factor kappa-B kinase subunit epsilon (Homo sapiens) (UniProt Q14164); settings: at 0.1 µM
# T4 sequence (whole entry): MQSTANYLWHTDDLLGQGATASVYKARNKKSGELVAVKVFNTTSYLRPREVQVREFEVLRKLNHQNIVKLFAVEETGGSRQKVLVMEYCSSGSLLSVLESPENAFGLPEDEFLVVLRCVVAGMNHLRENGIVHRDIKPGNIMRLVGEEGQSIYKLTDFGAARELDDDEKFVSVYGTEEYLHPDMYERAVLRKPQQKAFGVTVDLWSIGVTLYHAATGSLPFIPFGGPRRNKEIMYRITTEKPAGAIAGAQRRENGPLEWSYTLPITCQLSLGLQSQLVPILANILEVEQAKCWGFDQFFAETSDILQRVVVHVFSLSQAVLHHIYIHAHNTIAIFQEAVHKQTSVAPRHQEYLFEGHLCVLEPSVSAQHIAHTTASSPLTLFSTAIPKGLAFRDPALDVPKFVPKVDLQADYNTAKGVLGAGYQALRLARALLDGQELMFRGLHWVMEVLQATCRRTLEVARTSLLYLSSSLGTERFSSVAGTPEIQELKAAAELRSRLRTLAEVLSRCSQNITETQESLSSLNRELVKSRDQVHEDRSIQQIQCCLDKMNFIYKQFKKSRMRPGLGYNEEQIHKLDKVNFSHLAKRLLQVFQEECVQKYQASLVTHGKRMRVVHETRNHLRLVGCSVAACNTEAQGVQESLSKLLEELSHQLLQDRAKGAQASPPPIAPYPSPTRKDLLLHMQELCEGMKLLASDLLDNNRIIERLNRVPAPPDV
# [11] = molecular target: T4, Inhibitor of nuclear factor kappa-B kinase subunit epsilon (Homo sapiens); settings: at 1 µM
# [12] = molecular target: T5, Serine/threonine-protein kinase Nek1 (Homo sapiens) (UniProt Q96PY6); settings: at 0.1 µM
# T5 sequence (whole entry): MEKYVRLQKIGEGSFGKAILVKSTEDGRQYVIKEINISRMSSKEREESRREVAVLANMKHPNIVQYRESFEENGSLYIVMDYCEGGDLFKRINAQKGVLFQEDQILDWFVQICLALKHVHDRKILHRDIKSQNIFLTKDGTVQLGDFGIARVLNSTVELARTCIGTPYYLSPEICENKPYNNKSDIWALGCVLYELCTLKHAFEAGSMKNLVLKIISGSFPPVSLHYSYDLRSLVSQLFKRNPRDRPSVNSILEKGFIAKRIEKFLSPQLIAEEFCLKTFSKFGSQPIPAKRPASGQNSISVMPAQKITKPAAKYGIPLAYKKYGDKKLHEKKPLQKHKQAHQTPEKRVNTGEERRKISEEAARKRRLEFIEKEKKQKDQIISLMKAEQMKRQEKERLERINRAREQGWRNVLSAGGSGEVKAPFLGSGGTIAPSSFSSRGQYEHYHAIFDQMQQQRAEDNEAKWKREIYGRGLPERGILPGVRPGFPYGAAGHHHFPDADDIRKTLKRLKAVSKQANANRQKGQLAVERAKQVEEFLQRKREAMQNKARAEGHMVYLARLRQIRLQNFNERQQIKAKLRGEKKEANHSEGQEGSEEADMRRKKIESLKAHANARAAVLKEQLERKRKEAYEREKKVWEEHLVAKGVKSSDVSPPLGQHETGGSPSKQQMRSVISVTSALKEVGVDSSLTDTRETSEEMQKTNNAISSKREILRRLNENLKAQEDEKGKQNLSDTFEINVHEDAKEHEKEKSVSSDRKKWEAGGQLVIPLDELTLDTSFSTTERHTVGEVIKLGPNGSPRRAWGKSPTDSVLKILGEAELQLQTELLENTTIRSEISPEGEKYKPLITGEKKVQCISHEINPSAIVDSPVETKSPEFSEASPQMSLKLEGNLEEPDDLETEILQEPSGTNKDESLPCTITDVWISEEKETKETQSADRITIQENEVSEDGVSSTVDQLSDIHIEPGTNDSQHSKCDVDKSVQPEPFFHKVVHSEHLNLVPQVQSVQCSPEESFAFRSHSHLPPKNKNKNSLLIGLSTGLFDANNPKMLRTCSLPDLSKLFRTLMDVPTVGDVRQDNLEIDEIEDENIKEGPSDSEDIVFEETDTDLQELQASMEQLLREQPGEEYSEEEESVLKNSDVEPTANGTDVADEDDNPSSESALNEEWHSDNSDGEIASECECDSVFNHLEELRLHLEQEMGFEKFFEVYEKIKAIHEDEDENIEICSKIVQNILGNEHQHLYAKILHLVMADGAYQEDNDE
# [13] = molecular target: T5, Serine/threonine-protein kinase Nek1 (Homo sapiens); settings: at 1 µM
# [14] = molecular target: T6, Serine/threonine-protein kinase Nek2 (Homo sapiens) (UniProt P51955); settings: at 0.1 µM
# T6 sequence (whole entry): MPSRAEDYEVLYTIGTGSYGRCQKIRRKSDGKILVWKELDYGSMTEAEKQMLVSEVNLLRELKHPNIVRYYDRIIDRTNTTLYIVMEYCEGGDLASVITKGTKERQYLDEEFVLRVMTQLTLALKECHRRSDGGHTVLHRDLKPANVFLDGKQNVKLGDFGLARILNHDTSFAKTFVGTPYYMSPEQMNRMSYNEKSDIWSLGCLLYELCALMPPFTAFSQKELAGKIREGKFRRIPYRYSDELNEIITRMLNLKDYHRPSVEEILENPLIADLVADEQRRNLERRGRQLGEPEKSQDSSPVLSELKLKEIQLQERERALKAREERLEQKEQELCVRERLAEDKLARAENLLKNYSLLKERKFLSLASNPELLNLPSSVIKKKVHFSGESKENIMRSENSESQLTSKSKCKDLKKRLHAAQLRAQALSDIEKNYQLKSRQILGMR
# [15] = molecular target: T6, Serine/threonine-protein kinase Nek2 (Homo sapiens); settings: at 1 µM
# [16] = molecular target: Serine/threonine-protein kinase Nek6 (Homo sapiens) (UniProt Q9HC98); settings: at 0.1 µM
# [17] = molecular target: Serine/threonine-protein kinase Nek6 (Homo sapiens) (UniProt Q9HC98); settings: at 1 µM
# [18] = molecular target: Serine/threonine-protein kinase Nek7 (Homo sapiens) (UniProt Q8TDX7); settings: at 0.1 µM
# [19] = molecular target: Serine/threonine-protein kinase Nek7 (Homo sapiens) (UniProt Q8TDX7); settings: at 1 µM
# [20] = molecular target: T7, Serine/threonine-protein kinase Nek9 (Homo sapiens) (UniProt Q8TD19); settings: at 0.1 µM;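 also: reported value is the mean percent inhibition of NEK9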
# T7 sequence (whole entry): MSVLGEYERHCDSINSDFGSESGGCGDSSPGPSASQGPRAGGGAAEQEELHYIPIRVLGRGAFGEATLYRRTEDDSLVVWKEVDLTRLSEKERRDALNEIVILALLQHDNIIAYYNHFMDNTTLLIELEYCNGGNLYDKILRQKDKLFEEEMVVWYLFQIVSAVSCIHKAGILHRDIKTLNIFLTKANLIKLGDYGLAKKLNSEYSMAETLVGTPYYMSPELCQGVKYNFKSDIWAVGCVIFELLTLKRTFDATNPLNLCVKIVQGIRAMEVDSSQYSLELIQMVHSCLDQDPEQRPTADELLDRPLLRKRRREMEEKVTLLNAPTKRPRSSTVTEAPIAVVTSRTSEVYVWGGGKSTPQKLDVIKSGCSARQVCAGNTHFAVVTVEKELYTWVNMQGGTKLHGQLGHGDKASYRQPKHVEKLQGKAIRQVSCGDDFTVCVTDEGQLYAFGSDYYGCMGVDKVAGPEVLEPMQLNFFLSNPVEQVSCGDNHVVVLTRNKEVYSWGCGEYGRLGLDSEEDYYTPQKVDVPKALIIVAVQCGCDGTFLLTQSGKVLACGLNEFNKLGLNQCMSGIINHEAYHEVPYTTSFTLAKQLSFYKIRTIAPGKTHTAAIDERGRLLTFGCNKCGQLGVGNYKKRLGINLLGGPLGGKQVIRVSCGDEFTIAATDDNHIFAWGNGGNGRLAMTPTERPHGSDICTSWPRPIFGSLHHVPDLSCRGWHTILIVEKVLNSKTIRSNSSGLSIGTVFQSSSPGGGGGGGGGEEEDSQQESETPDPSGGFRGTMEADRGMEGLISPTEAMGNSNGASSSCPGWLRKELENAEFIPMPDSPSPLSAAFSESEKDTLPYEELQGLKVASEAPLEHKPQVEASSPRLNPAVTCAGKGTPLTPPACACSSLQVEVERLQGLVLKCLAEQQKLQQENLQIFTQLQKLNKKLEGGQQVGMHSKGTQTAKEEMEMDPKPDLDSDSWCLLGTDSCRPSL
# Chain of Serine/threonine-protein kinase Nek6 (Homo sapiens) (Q9HC98 whole entry): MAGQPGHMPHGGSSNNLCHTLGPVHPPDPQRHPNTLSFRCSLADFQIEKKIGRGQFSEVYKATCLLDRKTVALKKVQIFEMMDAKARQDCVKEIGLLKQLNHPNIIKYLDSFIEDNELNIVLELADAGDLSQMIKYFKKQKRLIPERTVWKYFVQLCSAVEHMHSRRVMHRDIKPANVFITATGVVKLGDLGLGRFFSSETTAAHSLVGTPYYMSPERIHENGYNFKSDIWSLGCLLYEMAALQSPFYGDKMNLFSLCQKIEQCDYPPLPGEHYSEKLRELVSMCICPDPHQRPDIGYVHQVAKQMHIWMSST
# Chain of Casein kinase II subunit alpha (Homo sapiens) (P68400 whole entry, looked up): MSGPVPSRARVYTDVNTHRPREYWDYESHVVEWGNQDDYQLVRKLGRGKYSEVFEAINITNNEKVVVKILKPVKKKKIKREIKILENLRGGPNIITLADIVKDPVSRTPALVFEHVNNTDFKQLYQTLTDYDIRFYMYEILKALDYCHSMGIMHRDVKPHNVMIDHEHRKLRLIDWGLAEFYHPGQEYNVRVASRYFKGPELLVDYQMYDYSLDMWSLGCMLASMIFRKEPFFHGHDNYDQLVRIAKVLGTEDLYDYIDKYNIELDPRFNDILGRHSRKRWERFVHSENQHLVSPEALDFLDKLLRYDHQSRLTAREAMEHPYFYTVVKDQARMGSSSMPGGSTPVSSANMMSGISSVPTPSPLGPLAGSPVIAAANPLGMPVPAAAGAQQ
# Chain of Serine/threonine-protein kinase Nek7 (Homo sapiens) (Q8TDX7 whole entry, looked up): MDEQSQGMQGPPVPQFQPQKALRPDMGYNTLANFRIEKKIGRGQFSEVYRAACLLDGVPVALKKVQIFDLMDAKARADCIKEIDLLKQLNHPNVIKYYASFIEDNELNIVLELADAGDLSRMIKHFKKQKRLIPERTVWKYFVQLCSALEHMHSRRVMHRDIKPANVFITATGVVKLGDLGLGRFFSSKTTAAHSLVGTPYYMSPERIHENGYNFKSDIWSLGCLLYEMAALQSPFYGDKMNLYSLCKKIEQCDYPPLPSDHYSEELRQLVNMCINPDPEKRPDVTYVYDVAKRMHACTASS
# Chain of Sphingosine kinase 1 (Homo sapiens) (Q9NYA1 whole entry): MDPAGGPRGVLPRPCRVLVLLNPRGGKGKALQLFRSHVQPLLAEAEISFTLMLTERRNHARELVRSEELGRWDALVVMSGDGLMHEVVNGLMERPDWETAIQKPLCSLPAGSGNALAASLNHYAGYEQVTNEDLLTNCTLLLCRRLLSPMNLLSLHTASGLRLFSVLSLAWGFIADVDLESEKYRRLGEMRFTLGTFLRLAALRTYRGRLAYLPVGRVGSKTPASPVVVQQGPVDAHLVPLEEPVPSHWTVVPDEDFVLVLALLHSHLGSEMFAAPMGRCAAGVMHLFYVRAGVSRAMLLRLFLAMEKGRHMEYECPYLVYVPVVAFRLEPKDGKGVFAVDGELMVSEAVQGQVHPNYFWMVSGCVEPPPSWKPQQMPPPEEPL
smiles,measurement,setting,value
Cc1ccc(NC(=O)c2ccoc2)cc1-c1ccc(C(=O)NCC2CC2)cc1,inhibition,[1],-2.32%
same,inhibition,[2],0.42%
same,inhibition,[3],-0.05%
same,inhibition,[4],2.64%
same,inhibition,[5],1.38%
same,inhibition,[6],0.11%
same,inhibition,[7],7.23%
same,inhibition,[8],3.9%
same,inhibition,[9],3.86%
same,inhibition,[10],3.64%
same,inhibition,[11],2.47%
same,inhibition,[12],1.2%
same,inhibition,[13],0.36%
same,inhibition,[14],3.49%
same,inhibition,[15],3.48%
same,inhibition,[16],2.49%
same,inhibition,[17],0.14%
same,inhibition,[18],0.66%
same,inhibition,[19],1.16%
same,inhibition,[20],5.95%
